Experiment [1] in a line: inhibitors of TNFa-induced NFkB p65 translocation, primary screen, imaging, HUVEC, MLSMR starter and 10KST1 sets (AID 438;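 active = inhibition above 20% together with a positive visual image hit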;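 also: compound added about 3h40 before a 20 min TNFalpha stimulation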;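 as to inhibition: signal is the nuclear over cytoplasmic p65 intensity ratio per well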). To be noted: HUVEC TNFa-induced p65 nuclear translocation; cell count: measured here: nuclei count (cytotoxicity indicator), at 2.08 µM; inhibition: at 2 µM, stronger effect = higher value, 0% TNFa-plus-vehicle, 100% no-TNFa wells.
Experiment [2] is described as follows: inhibitors of mutant huntingtin aggregation, primary screen, imaging, exon1htt(103Q)mCFP cells, high-content imaging (AID 483;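 active = visual image review flags a hit and inhibition of aggregation exceeds 20%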;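 also: compound exposure lasted 3 days before fixation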;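 as to nuclei count: percent of the per-plate median nuclei count of sample wells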). Conditions: exon1htt(103Q)mCFP cell line, aggregate imaging, at 2 µM; inhibition of aggregation: stronger effect = higher value; nuclei count: measured here: cell count, toxicity.
Experiment [3] in a line: inhibitors of E-selectin induction by TNFa, primary screen, imaging, HUVEC, immunofluorescence, MLSMR starter and 10KST1 sets (AID 487;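 active = visually confirmed hit in the image check and inhibition above 20%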;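 as to inhibition: signal is fraction of cell area covered by stained E-selectin grains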;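 as to nuclei count: 100% = median nuclei count of all wells on the same plate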). Conditions: HUVEC TNFalpha-induced E-selectin immunofluorescence imaging, at 2 µM; inhibition: stronger effect = higher value; nuclei count: measured here: cell number, toxicity.
Experiment [4] in a line: DUSP6 inhibitors restoring Erk phosphorylation by chemical complementation, primary imaging in DUSP6-transfected HeLa (AID 609;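 active = compounds giving at least 50% inhibition in the cell-based MKP-3 phosphatase rescue imaging test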;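 as to inhibition: phospho-Erk level distribution per well compared with pooled transfected vehicle control wells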). To be noted: HeLa MKP-3 transfected, phospho-Erk imaging KS statistic, at 10 µM, cells stimulated with TPA for 15 min.
For experiment [5], the target named is Dual specificity protein phosphatase 6 (Homo sapiens) (UniProt Q16828). Described as above. Conditions: HeLa MKP-3 transfected, phospho-Erk imaging KS statistic; at 10 µM; stronger effect = higher value; cells stimulated with TPA for 15 min.
For experiment [6], the target named is Voltage-gated potassium channel subunit beta-2 (Rattus norvegicus) (UniProt P62483). Briefly: KvBeta enzyme negative modulators, primary screen, biochemical, NADPH fluorescence (AID 622;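 active = fluorescence slope higher than the sample average by over 3 SD, cut at about -0.22 in these data, passing the limit was not always enough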;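 also: slope of raw intensity against log time taken from 70 to 1610 s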). Conditions: recombinant KvBeta, 4-cyanobenzaldehyde reduction, at 10 µM, stronger effect = higher value.
Experiment [7] has the same target. Kind of experiment: KvBeta positive modulators, primary screen, biochemical, NADPH fluorescence (AID 623).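 Also: fluorescence intensity change per second fitted from 20 to 320 s.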 To be noted: Recombinant KvBeta, NADPH fluorescence decrease slope, 10 min; at 10 µM; stronger effect = lower value.
The target in experiment [8] is Alpha-2C adrenergic receptor (Homo sapiens) (UniProt P18825). Briefly: modulators of alpha2C/GIRK thallium flux, primary screen, cell-based, HEK293 alpha2C/GIRK1/2 (AID 624;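 active = fluorescence slope after compound addition differing from the mean of all screened samples at 99.7% confidence, in either direction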;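 also: slope of fluorescence ratio to pre-addition baseline per second over 15 to 24 s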). Conditions: thallium flux BTC fluorescence, at 10 µM, actives lie on both sides.
The target of experiment [9] is Muscarinic acetylcholine receptor M4 (Homo sapiens) (UniProt P08173). Briefly: compounds altering M4/GIRK thallium flux, either direction, primary screen, M4 allosteric agonist project, cell-based, HEK293 M4/GIRK, BTC-AM (AID 625;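 active = fluorescence slope after compound addition differing from the mean of all tested samples at 99.7% confidence, mostly higher but some lower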;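 also: thallium influx through GIRK channels coupled to M4 in HEK293 cells with BTC-AM dye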). To be noted: at 10 µM, actives lie on both sides.
The nature of experiment [10]: inhibitors of larval lipid processing in zebrafish, primary screen, whole organism, PED6 fluorescence, gall bladder and intestine (AID 686;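 active = a full or partial loss of lipid-probe fluorescence in the fish gall bladder, intestine or both, judged by eye; inactive = no fluorescence loss, or compound toxic to the fish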;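 also: larvae 5 to 7 days old with five fish per well; signal comes from phospholipase A2 cleavage of quenched PED6 carried via bile; overnight exposure to compound and PED6 before scoring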). To be noted: Zebrafish larvae PED6 lipid processing, fluorescence scoring; screened at 20 µM (by protocol).
Experiment [11] is described as follows: inhibitors of Chlamydomonas gravitaxis, primary screen, whole organism, Chlamydomonas reinhardtii, WT vs cilia-less mutant, absorbance, 96-well (AID 463189;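 active = inhibition at or above 50% relative to wild type and mutant plate controls; inactive = inhibition below 50%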;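 also: 0% = wild type cc124 cells in DMSO and 100% = ciliumless bld1 mutant cells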). To be noted: OD600 absorbance, 2 days, at 10 µM, stronger effect = higher value.
Experiment [12] in a line: inhibitors of Sendai virus-induced IRF3 signaling, primary screen, TLR/RLR signaling modifier project, cell-based, Sendai virus stimulus, luciferase, 10K MLSCN set (AID 602276;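 active = inhibition at or above 50% at 10 µM; inactive = inhibition below 50%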;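 also: firefly luciferase from ISG56 promoter only with Renilla not read in this screen; 0% = Sendai virus plus DMSO and 100% = medium plus DMSO without virus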). To be noted: HEK293 RL24 IRF3 luciferase reporter, at 10 µM, stronger effect = higher value. Background: A reporter such as luciferase makes a cellular process visible.
Experiment [13] is described as follows: inhibitors of poly I:C-induced TLR3 signaling, primary screen, cell-based, poly I:C stimulus, luciferase, 10K MLSCN set (AID 602277;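 active = inhibition of the reporter signal at or above 50%; inactive = inhibition below 50%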). To be noted: HEK293-TLR3 RL24 IRF3 luciferase reporter, at 10 µM, stronger effect = higher value.
Where [14] appears, read: measured here: cell density z-score.
Where [15] appears, read: measured here: nuclear c-Myc green intensity z-score.
Setting [16] is: measured here: nuclear pErk red intensity z-score, stronger effect = higher value.

Active and inactive are the calls of the source.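 The calls were made as follows, unless noted: active = NADPH fluorescence slope more negative than the mean of all samples by about 3 SD, 99.7% confidence; inactive = the rest.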

Chain of Alpha-2C adrenergic receptor (Homo sapiens) (P18825 whole entry, looked up): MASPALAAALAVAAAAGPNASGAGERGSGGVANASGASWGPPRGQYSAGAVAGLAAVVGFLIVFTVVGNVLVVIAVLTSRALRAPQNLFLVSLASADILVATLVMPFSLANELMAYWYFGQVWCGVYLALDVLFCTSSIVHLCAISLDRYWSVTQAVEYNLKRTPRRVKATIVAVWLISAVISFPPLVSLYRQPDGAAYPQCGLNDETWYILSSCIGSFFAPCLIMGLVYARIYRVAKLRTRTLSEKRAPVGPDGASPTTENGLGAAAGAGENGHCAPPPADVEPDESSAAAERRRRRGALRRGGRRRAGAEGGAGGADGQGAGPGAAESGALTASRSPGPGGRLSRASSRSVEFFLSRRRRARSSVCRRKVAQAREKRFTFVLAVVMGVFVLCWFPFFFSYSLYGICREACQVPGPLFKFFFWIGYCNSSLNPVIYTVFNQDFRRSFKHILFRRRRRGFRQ
Chain of Muscarinic acetylcholine receptor M4 (Homo sapiens) (P08173 whole entry, looked up): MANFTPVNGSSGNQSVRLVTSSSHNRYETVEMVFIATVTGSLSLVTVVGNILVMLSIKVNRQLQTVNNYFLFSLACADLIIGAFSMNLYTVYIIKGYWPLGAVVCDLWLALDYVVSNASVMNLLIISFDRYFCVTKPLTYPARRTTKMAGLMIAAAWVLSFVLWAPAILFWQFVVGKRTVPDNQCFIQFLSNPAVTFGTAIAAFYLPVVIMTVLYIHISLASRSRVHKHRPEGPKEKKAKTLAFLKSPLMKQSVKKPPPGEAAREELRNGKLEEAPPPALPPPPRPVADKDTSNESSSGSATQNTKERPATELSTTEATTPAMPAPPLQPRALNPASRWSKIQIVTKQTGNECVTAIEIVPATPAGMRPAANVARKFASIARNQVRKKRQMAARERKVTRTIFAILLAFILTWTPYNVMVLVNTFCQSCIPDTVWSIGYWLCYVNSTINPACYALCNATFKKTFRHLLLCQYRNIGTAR
Chain of Voltage-gated potassium channel subunit beta-2 (Rattus norvegicus) (P62483 whole entry, looked up): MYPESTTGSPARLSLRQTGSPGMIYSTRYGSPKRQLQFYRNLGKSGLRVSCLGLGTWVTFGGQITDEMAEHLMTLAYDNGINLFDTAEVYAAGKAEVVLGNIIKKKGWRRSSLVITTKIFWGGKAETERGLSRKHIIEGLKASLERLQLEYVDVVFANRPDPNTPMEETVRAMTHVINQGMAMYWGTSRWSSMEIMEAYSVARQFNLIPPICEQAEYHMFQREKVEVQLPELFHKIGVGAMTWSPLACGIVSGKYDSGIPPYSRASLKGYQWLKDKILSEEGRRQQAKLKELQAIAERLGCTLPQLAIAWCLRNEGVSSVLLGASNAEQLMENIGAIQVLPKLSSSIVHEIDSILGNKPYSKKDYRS
Chain of Dual specificity protein phosphatase 6 (Homo sapiens) (Q16828 whole entry, looked up): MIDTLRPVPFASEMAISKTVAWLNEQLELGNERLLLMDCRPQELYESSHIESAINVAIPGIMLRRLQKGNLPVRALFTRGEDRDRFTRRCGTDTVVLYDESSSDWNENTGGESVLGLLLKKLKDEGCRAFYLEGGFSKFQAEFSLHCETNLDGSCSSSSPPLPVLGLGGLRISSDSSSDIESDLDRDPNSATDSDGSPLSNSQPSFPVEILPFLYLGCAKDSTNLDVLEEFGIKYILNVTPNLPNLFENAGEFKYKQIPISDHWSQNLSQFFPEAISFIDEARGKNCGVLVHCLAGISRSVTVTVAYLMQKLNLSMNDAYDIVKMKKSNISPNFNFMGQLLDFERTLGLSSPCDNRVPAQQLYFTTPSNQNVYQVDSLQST

One may read the inhibition as the change of the read-out against control, counted positive when it falls. Turning to `CCOC(=O)c1[nH]c2cc(OC)c(OC)cc2c1NC(=O)C(C)N1CCN(Cc2ccccc2)CC1` (stereo not given), the cell count in [1] amounted to 541. Also, the inhibition was -4.7% (inactive) in [1]; -11.1% (inactive) in [3]; 13.9% (inactive) in experiment [5]; 19.7% (inactive) in experiment [11]; -0.312% (inactive) in experiment [12]; 3.3% (inactive) in [13]. The inhibition of aggregation in [2] is 10.2% (inactive). The nuclei count was found to be 106% in [2] and 140% in experiment [3]. Moreover, the z-score in experiment [4] (setting [14]) is 0.355; in experiment [4] (setting [15]) it was -0.877; in experiment [4] (setting [16]), -1.74. The fluorescence slope in experiment [6] is -0.0434 (active); in experiment [9] it was 0.00565 (inactive). Moreover, the NADPH fluorescence slope in [7] was 2.3e-06 (inactive). The slope in [8] was 0.00443 (inactive). In experiment [10], the molecule was classed as inactive.
As to `CC(CN1CCN(C)CC1)OC(=O)c1ccc(Cl)cc1Cl` (stereo not given), the cell count in [1] was 495. For the same molecule, the inhibition in experiment [1] is 2.7% (inactive); in experiment [3], 5.7% (inactive); in [5] it was -0.624% (inactive); in experiment [11] it was 136% (active); in [12], 11.3% (inactive); in experiment [13], 23.1% (inactive). In addition, the inhibition of aggregation in experiment [2] is -4.3% (inactive). For the same molecule, the results for the nuclei count in [2] and in [3] were 89.3% and 93.6%, respectively. The z-score is 0.0987 in experiment [4] (setting [14]), 0.463 in experiment [4] (setting [15]) and -0.406 in experiment [4] (setting [16]). Besides, the fluorescence slope in experiment [6] was -0.4 (inactive); in experiment [9], 0.00468 (inactive). Besides, in experiment [7], the NADPH fluorescence slope was -7.7e-06 (inactive). For the same molecule, in experiment [8], the slope was 0.00282 (inactive). Besides, in experiment [10], the molecule was classed as inactive.
`N#CC1(c2ccccc2)CCC(=NO)CC1` (stereo not given): in [1], the cell count stood at 685. The inhibition in experiment [1] was -0.6% (inactive); in experiment [3], 8.8% (inactive); in [5], -13.3% (inactive); in [11], -5.88% (inactive); in [12], 10.2% (inactive); in experiment [13], 20.6% (inactive). Besides, the inhibition of aggregation in [2] was -8% (inactive). For the same molecule, the nuclei count in experiment [2] stood at 102%; in [3], 86.8%. In addition, the results for the z-score in [4] (setting [14]), in [4] (setting [15]) and in experiment [4] (setting [16]) were -0.0727, 1.42 and -0.351, respectively. The fluorescence slope is -0.461 (inactive) in experiment [6] and 0.00503 (inactive) in experiment [9]. In addition, the NADPH fluorescence slope in experiment [7] was -4.5e-05 (inactive). The slope in [8] was 0.00512 (inactive). In experiment [10], the molecule was called inactive.
`CCc1cc2c(=O)c(-c3nc4ccccc4[nH]3)coc2cc1OC(=O)N1CCOCC1`: the cell count in experiment [1] worked out at 666. Also, the inhibition in experiment [1] was -4.8% (inactive); in [3], -44.8% (inactive); in [5], -9.53% (inactive); in experiment [11] it was -11.5% (inactive); in [12], -4.36% (inactive); in [13], -9.08% (inactive). Also, the inhibition of aggregation in experiment [2] is -15.2% (inactive). Besides, the nuclei count in experiment [2] was found to be 126%; in [3], 149%. Further, the results for the z-score in experiment [4] (setting [14]), in [4] (setting [15]) and in experiment [4] (setting [16]) were 0.051, 0.477 and -0.475, respectively. In addition, the figures for the fluorescence slope in experiment [6] and in [9] were -0.483 (inactive) and 0.00565 (inactive), respectively. Further, the NADPH fluorescence slope in experiment [7] is -3e-05 (inactive). For the same molecule, the slope in experiment [8] was 0.00512 (inactive). The call in experiment [10] was inactive.
For the molecule `CCOC(=O)C1CCN(C(C)=C2C(=O)c3ccccc3C2=O)CC1`, the cell count in experiment [1] turned out to be 476. Further, the inhibition was -0.3% (inactive) in experiment [1]; -21.4% (inactive) in [3]; 7.73% (inactive) in experiment [5]; 25.7% (inactive) in experiment [11]; 6.04% (inactive) in experiment [12]; 16.6% (inactive) in experiment [13]. In experiment [2], the inhibition of aggregation was -15.9% (inactive). The nuclei count was 104% in experiment [2] and 95.3% in experiment [3]. The z-score in experiment [4] (setting [14]) was -0.165; in experiment [4] (setting [15]), 0.853; in [4] (setting [16]), 0.114. The fluorescence slope is -0.418 (inactive) in experiment [6] and 0.0035 (inactive) in experiment [9]. Further, in experiment [7], the NADPH fluorescence slope is -3.2e-05 (inactive). For the same molecule, the slope in [8] is 0.00587 (inactive). In addition, the outcome in [10] was inactive.

Source of the values: PubChem BioAssay.
